# In ChEMBL document CHEMBL5308541, “MAIP: An Open-Source Tool to Enrich High-Throughput Screening Output and Identify Novel, Druglike Molecules with Antimalarial Activity” (ACS Med Chem Lett, 2023):
# Among all 4,800 compounds or so, about 410 (8.5%) showed an effect of 50% or more. The entries come from a sample that favours strong results as a whole.
# Test system: Plasmodium falciparum
# Assay: Confirmatory screen in NF54 pLDH assay, in single point, at 2uM, 72h
# Type: functional, Erythrocyte
# Details: timepoint 72 hour
row,SMILES,% Inhibition [%]
1,NCCCCc1c(-c2cccnc2)[nH]c2c(Cl)cc(Cl)cc12,75
2,Cn1nnc(C(=O)N2CCCCC23CCCCCC3)n1,59
3,OCCN1CCC(NCCc2cc(Cl)cc(Cl)c2)CC1,30
4,CN(C)Cc1cccc(CCNCc2csc(-c3ccc(C(F)(F)F)cc3)n2)c1,88
5,CCN1C[C@H](Nc2nc(C)nc3sccc23)[C@@H](OC)C1,101
6,c1ccc(CNc2ccc(-c3noc(C45CCCN(CCC4)C5)n3)cn2)cc1,99
7,CCc1cc(Nc2ccc(N3CCOCC3)nc2)nc(-c2ccncc2)n1,42
8,Cc1cccc(N2CCC(NCc3cc(C)cc(CN4CCN(C)CC4)c3C)CC2)c1,84
9,CN(CCCn1ccnc1)c1ccnc2cc(Br)ccc12,98
10,NC(=O)[C@]1(O)CCN(c2ccnc3ccc(Oc4ccccc4)cc23)C1,33
11,CN1CCC(Oc2ccc(NC(=O)c3cn4ccnc4s3)cn2)CC1,92
12,Cc1cc(F)ccc1N1CCC(NCCCNc2cccnc2)CC1,-2
13,Cc1cnccc1NCCNCc1cccc(OCCCCN2CCOCC2)c1,95
14,Fc1cccc(Cl)c1CN1CCC(NC[C@H]2CCCOC2)CC1,21
15,CCN1CCN([C@H]2CCN(c3ccnc4ccncc34)C2)CC1,98
16,CN(C)C1(CNc2nc(C(F)(F)F)nc3cc(F)ccc23)CCCCCC1,57
17,O=C(NC1CCN(CCOc2ccc(Cl)cc2)CC1)c1c[nH]c2ccncc2c1=O,100
18,Cc1ccc2[nH]c(-c3cc4n(n3)CCN(c3ccnc(N)n3)C4)nc2c1C,97
19,CN(C)CCN1CCC(CNCc2ccc3ncccc3c2)CC1,29
20,CC(C)c1ccc(-c2nc(CN3CCCCC3)cc(CN3CCCCC3)c2O)cc1,92
21,Fc1ccc(-n2cc(CNCCC3CCN(c4ccncc4)CC3)cn2)cc1,102
22,N#Cc1cccc(Cl)c1N1CCC(N2CCCC2)CC1,38
23,Cc1ccccc1-c1cccc(CNCCCN2CCC[C@H](O)C2)c1,17
24,O=C(NCc1ccc(OC(F)(F)F)cc1)N(CCN1CCCC1)[C@H]1CCCNC1,33
25,Cc1cnccc1NCCNCc1ccc(OC(C)C)c(Cl)c1,84
26,CCN1CCN(c2ccccc2CNCCC2CCN(C)CC2)CC1,2

row,SMILES,% Inhibition [%]
1,Cc1ccc2nc(-c3cccc(NC(=O)c4ccc(OC(F)(F)F)c(Cl)c4)c3)[nH]c2n1,74
2,C[C@H](Nc1nc(N)c2ccccc2n1)c1cccc(-n2cncn2)c1,29
3,Cc1cc(C)c(CN2CCN(C)CC2)cc1CNCCCn1ccnc1C,44
4,FC(F)(F)c1ccc(-c2c(-c3ccccc3)ncn2Cc2ncn[nH]2)cc1,7
5,c1cncc(-c2ccc(CNC3CCN(Cc4cccs4)CC3)cc2)c1,86
6,Cc1ccn2cc(-c3ccc(N4CCC(NCc5cccnc5)CC4)cc3)nc2c1,102
7,COc1cc2nc(NCC3(N4CCN(C)CC4)CCCC3)cc(C)c2cc1OC,103
8,CN([C@@H](c1ccccc1)c1ccccc1Br)S(=O)(=O)c1c[nH]c2ncccc12,67
9,O[C@@H](CNCc1cc2cc(Cl)c(Cl)cc2[nH]1)c1ccc(F)cc1,80
10,COc1ccc(-c2cncc(C(=O)NCC3CCN(CCN(C)C)CC3)c2)cc1,96
11,CN(c1ccccc1)c1ccc(CN2CCN([C@H]3CCNC3)CC2)cc1,0
12,O[C@H](COc1ccccc1CNCc1cc(-c2ccccc2)[nH]n1)CN1CCCCC1,103
13,Cc1ocnc1CNC[C@H](O)c1ccc(Cl)c(Cl)c1,97
14,COc1cc2nc(-c3ccc(F)c4cccnc34)nc(N)c2cc1OC,102
15,Oc1cccc2c1CCC[C@@H]2NCc1ccc2occc2c1,55
16,COCCCN1CCC(Nc2ncnc3cc(C)c(C)cc23)CC1,94
17,c1cc(CNC2CCN(C[C@H]3CCOC3)CC2)c2cc[nH]c2c1,-13
18,O[C@H]1CCN(Cc2ccccc2CNc2cccc(-n3ccnc3)n2)C1,101
19,CCNc1nc(C)cc(Nc2ccc(NC(=O)Nc3ccc(F)cc3F)cc2)n1,99
20,COCCN1CC[C@H](CNC2CCN(c3ncc4ccc(F)cc4n3)CC2)C1,71
21,CCNc1cc(C)nc(NCCNC(=O)Nc2cc(F)cc(F)c2)n1,92
22,CCCC(=O)NC1COCC1Cc1ccncc1 (stereo not drawn),86
23,Cc1cnccc1N1CCCN(Cc2ccccc2OCCN2CCN(C)CC2)CC1,102
24,Fc1ccc(N2CCC(N[C@@H]3COC4(CCNCC4)C3)CC2)cc1F,6
25,Cc1cc(N2CCC(NCCc3c[nH]cn3)CC2)nc(-c2ccccc2)n1,11
26,Cc1cc(N2CCC(NC3CCNC(c4ccccc4)C3)CC2)nc(C)n1 (stereo not drawn),33

row,SMILES,% Inhibition [%]
1,Cc1nc2ccc(Oc3ccccc3)cc2c(O)c1CN(C)C1CCN(C)CC1,28
2,Cc1ccccc1CN1CCC(CNc2c3c(nc4ccccc24)CCC3)CC1,103
3,CCN1CCN(C[C@@H](C)CNCc2cc(-c3ccccc3)ccc2OC)CC1,-4
4,Cc1ccc2[nH]cc(-c3cc(N4CCOCC4)nc(N)n3)c2c1,55
5,Cc1cccc(Nc2ccnc(Nc3ccc(N4CCN(C)CC4)cc3)n2)c1,99
6,Cc1nc2ccc(CNC3CCN(c4ccc(F)c(F)c4)CC3)cc2[nH]1,64
7,c1ccc2c(Nc3ccc4[nH]cnc4c3)c3ccccc3nc2c1,102
8,Cn1cncc1[C@@H]1CNC[C@H]1CNC(=O)c1ccccc1NC1CCCCC1,73
9,Cc1cc(NCCCN2CCC[C@H](O)C2)c2cc(F)ccc2n1,31
10,CN(C[C@H](O)COc1ccccc1CN1CCC(c2ccncc2)CC1)C1CCCCC1,84
11,CCn1cc(-c2cccc(C(=O)N[C@@H](C)CN3CCc4ccccc4C3)c2)cn1,38
12,CNc1nc(N2CCN(CC(=O)NC3CCCCC3)CC2)nc2ccccc12,26
13,COc1ccc2nc(C)cc(NCc3cccc(NC(=O)c4ccco4)c3)c2c1,105
14,CCc1cc(NCCc2nc3cc(F)ccc3[nH]2)nc(-c2ccccn2)n1,9
15,O=C(NCCN1CCCCC1)c1cccc(-c2cnc3ccc(F)cn23)c1,21
16,O=C(CCc1nnc(-c2ccc(-c3ccccc3)cc2)o1)NC[C@@H]1CCCN2CCCC[C@H]12,86
17,O[C@H]1CCN(Cc2cccc(NCc3cn4ccnc4s3)c2)C1,45
18,CCCN1CCC(Nc2cc(C)nc3ccccc23)CC1,89
19,O=C(Nc1cncnc1N1CCCC1)c1cc(F)cc2[nH]cnc12,-8
20,Brc1ccc2[nH]c3c(c2c1)CCCC3NC1CCc2[nH]cnc2C1 (stereo not drawn),104
21,OCC1CCCN1CCCCNC1CC2(CCC2)Oc2ccccc21 (stereo not drawn),-5
22,c1ccc(CN2CCC(CCNC[C@@H]3CCCN4CCCC[C@H]34)CC2)cc1,63
23,CC(C)(C)n1ncc2c(NCc3ccc4cccnc4c3O)ncnc21,37
24,Cc1sc2nc(-c3ccccn3)nc(NCCc3nccn3C)c2c1-c1ccccc1,65
25,Cc1noc(-c2ccnc(NC[C@@H](c3ccccn3)N3CCOCC3)c2)n1,100
26,O[C@@]1(c2c[nH]nn2)CCN(c2ccnc3cc(Cl)ccc23)C1,98

row,SMILES,% Inhibition [%]
1,c1ccc2c(c1)CN(c1ncnc3[nH]ccc13)CC1(CCOCC1)O2,-5
2,CN1CCC[C@H](CN2CCN(Cc3cc4n(n3)CCCNC4)CC2)C1,-7
3,CN1CCC(N(C)C[C@H](Nc2ncnc3ccccc23)c2ccccc2)CC1,102
4,CN(C)C1(CNc2nc(C(F)(F)F)nc3cc4c(cc23)OCO4)CCCCCC1,49
5,c1ccc2c(CNCCC3CCN(c4ccncc4)CC3)csc2c1,95
6,CN1CCC(N(Cc2ccccc2)C(=O)c2cc3cnccc3[nH]2)CC1,58
7,O=C(NCC1CC1)c1cc2c(OCc3ccc(Cl)cc3)cccc2[nH]1,53
8,CCN1CCN(c2ccc(CNCc3cccc(O)c3)cc2F)CC1,85
9,CN1CCC(N2CCC(NC(=O)c3ccc(S(=O)(=O)N(C)C4CCCCC4)cc3)CC2)CC1,39
10,CN1CCN(CC2CCN(c3ccnc4ccccc34)CC2)CC1,103
11,CCN(Cc1cnn(-c2cccc(Cl)c2)c1)CC1CCN(C2CCN(C)CC2)CC1,92
12,O=C1C2CCCCC2C(c2c(-c3ccccc3)[nH]c3ccccc23)N1Cc1ccccc1 (stereo not drawn),33
13,Cc1ccc2nc(NC[C@H]3CCN(C4CC4)C3)cc(C)c2c1,100
14,CCc1oc2ccccc2c1CNC[C@H](O)c1ccc(Cl)cc1,99
15,CCOc1cc2nccc(N3C[C@H]4CN(C)C[C@H]4C3)c2cc1OCC,96
16,CN1CCN(CCNC2CCN3CCCC3C2)C(c2ccccc2)C1 (stereo not drawn),28
17,Nc1ccnc2ccc(-c3ccc(C(=O)NCC4CCOCC4)cc3)cc12,102
18,CCOc1ccc2nc(CN(CC)CC3CCN(C4CCN(C)CC4)CC3)ccc2c1,99
19,Cc1cc(O)c(Cl)cc1-c1cccc2c(N)ccnc12,94
20,CN(C)CCN1CCC(NC2CCC(O)(c3cccc(Cl)c3)CC2)CC1 (stereo not drawn),33
21,O=C(NCc1ccc(N2CCNCC2)c(F)c1)c1ccc(-c2noc(C(F)(F)F)n2)cc1,54
22,Cc1cc(O)c(Cl)cc1-c1ccc2nccc(N)c2c1,100
23,CCc1ccc2ncnc(NCCCN3CCN(CCO)CC3)c2c1,85
24,CCCN(CCN1CCN(CC)CC1)c1nc(-c2ccccn2)nc2c1CCC2,10
25,Cc1cc(NC[C@H]2CN(CC(C)C)CCO2)c2ccccc2n1,28
